Fam108B counter: Fam108B inhibition, counter-screen for RBBP9 inhibitors; recombinant Fam108B, FP-Rh probe fluorescence polarization; inhibition, % at 9.51 µM; hit rate 0.33% among 300,000; AID 1947;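 active = inhibition above the screen mean inhibition plus 3 SD, computed separately per campaign, cut at about 18% in these data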;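 also: inhibitors lower polarization as less probe binds the enzyme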
PME-1 primary: blocks human protein phosphatase methylesterase 1; inhibition, % at 5.9 µM; Q9Y570; hit rate 0.53% among 320,000; recombinant PME-1, FP-Rh probe fluorescence polarization;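 active = inhibition above the campaign mean of all compounds plus 3 SD, cut at about 26% in these data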;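 also: competitive labeling of PME-1 active site by serine hydrolase directed probe; 0% = PME-1 with DMSO and 100% = wells lacking PME-1 enzyme; inhibitors block probe labeling so polarization falls and inhibition rises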
PAFAH1B2 FP inh: inhibitors of human PAFAH1B2 | P68402 | recombinant PAFAH1B2, FP-rhodamine activity probe, fluorescence polarization | inhibition, % at 3.39 µM | hit rate 1.2% among 340,000;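 active = inhibition above the mean of all tested compounds plus 3 SD, cut at about 24% in these data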;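 also: 0% = enzyme with DMSO and 100% = wells lacking PAFAH1B2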
Target sequence (P68402 whole entry, looked up): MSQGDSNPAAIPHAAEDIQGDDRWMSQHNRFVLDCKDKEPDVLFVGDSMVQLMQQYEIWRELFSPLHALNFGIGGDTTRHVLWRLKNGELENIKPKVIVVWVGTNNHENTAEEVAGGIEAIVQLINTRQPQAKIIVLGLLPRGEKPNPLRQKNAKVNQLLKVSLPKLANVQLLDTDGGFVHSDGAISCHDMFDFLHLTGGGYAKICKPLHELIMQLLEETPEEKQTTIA
PAFAH2 inh: inhibitors of human PAFAH2; Q99487; recombinant PAFAH2, FP-rhodamine activity probe, fluorescence polarization; inhibition, % at 3.39 µM; hit rate 0.99% among 340,000; AID 492956;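 active = inhibition above the mean over all tested compounds plus 3 SD, cut at about 30% in these data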;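 also: inhibitors block probe labeling of enzyme so polarization drops; 0% = enzyme with DMSO and 100% = wells lacking PAFAH2 protein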
PAFAH1B3 inh: PAFAH1B3 (human) inhibition. Q15102. recombinant PAFAH1B3, FP-rhodamine probe, fluorescence polarization. inhibition, % at 3.39 µM. hit rate 0.28% among 340,000. AID 492972;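 active = inhibition above the screen-wide average of all tested compounds plus 3 SD, cut at about 25% in these data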;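 also: 0% = enzyme with DMSO only and 100% = wells lacking PAFAH1B3 protein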
Target sequence (Q15102 whole entry, looked up): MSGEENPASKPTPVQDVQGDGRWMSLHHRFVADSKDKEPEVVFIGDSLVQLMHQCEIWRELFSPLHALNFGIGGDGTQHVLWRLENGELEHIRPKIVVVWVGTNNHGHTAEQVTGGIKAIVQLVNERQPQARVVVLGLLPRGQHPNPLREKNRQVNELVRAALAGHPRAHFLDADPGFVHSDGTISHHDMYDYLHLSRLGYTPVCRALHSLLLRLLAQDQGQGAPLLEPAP
pPAFAH inh: pPAFAH (human) enzyme inhibition. hit rate 1.5% among 330,000. recombinant pPAFAH, FP-rhodamine probe fluorescence polarization. inhibition, % at 3.39 µM. Q13093;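 active = inhibition above the mean inhibition across the screen plus 3 SD, cut at about 25% in these data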;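 also: inhibitors block binding of the rhodamine activity-based probe so polarization drops; 0% = enzyme with DMSO and 100% = wells lacking pPAFAH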
Starred values were filed as active, the others as inactive; x = no result shown. A selection: hits, their analogues and other compounds. The true share with any hit is near 2.9%.

SMILES | Fam108B counter | PME-1 primary | PAFAH1B2 FP inh | PAFAH2 inh | PAFAH1B3 inh | pPAFAH inh
Cc1ccc(NC(=O)CN(C)C(=O)c2ccc3[nH]c4c(c3c2)CC(C)CC4)cc1 (stereo not given) | x | 1.9 | 47.9* | -2.1 | 7.0 | 4.0
Cc1cc2[nH]c(=O)c(=O)[nH]c2cc1S(=O)(=O)NC1CCC(C)CC1 (stereo not given) | -1.1 | 0.7 | 25.7* | -2.5 | -0.9 | -0.3
COc1ccc(NS(=O)(=O)c2ccc(O)c(C(=O)OCC(=O)Nc3ccc4c(c3)OCCO4)c2)cc1 | 1.1 | -0.8 | 10.4 | 10.3 | 2.5 | 32.1*
CC(NC(=O)CSc1ncccc1C(=O)O)C1CC2CCC1C2 (stereo not given) | -7.6 | 1.9 | 29.2* | 8.1 | 0.0 | 2.8
CCn1cc(CN2CCCC(C(=O)Nc3cccc(-c4cc5ccccc5[nH]4)c3)C2)cn1 (stereo not given) | 0.9 | 4.6 | -1.0 | 3.6 | 11.5 | 6.2
CCCCNC(=O)C(c1ccc(OCC(=O)OC)c(C(=O)OC)c1)N(CCOC)C(=O)CCCCCN1C(=O)NC(c2ccc(-c3ccccc3)cc2)C(C(=O)OCc2ccccc2)=C1C (stereo not given) | -9.1 | -2.8 | x | x | x | 49.3*
Cc1ccc(S(=O)(=O)N(C)CC(=O)O/N=C(\N)c2cccnc2)cc1 | -3.8 | 1.2 | 6.5 | 2.6 | 5.0 | 0.2
CCOc1cc(/C=C/C(=O)OCC(=O)NCc2ccco2)cc(Cl)c1OC | -0.1 | -0.5 | 2.0 | 15.1 | 0.1 | 3.9
CN(C)/C=C/C(=O)/C=C/c1cn(-c2ncc(C(F)(F)F)cc2Cl)c2ccccc12 | -11.4 | -2.0 | -4.2 | -1.8 | 2.2 | 25.6*
O=C(Nc1cccc(S(=O)(=O)N2CCOCC2)c1)c1c2c(nc3ccccc13)CCC2 | 2.8 | 5.6 | -1.4 | -4.3 | 2.4 | 26.7*
O=C(N[C@H]1C/C=C\C[C@H](CC(=O)N(CCO)Cc2ccccc2)C(=O)N[C@H](Cc2c[nH]c3ccccc23)COC1=O)OCC1c2ccccc2-c2ccccc21 | x | x | -1.1 | 9.6 | 13.0 | 32.8*
CC1=C(C(=O)OCC2CCCO2)C(c2ccsc2)C2=C(CCCC2=O)N1 (stereo not given) | 5.4 | 4.7 | 3.2 | -11.3 | 1.1 | -0.6
CCOc1ccc(CCNC(=O)Cc2ccc(NC3=NC4CS(=O)(=O)CC4S3)cc2)cc1 (stereo not given) | 3.3 | -3.1 | 2.5 | -7.6 | -6.0 | -4.6
CC(NC(=O)C1CCCC1)c1ccc(Br)cc1 (stereo not given) | 0.3 | -1.8 | 39.6* | 2.7 | 3.4 | 1.8
CCN(CC(=O)Nc1ccc(NC(C)=O)cc1)C(=O)c1cccc(-n2cccc2)c1 | -0.2 | -3.0 | -0.6 | 7.1 | 1.6 | 4.5
O=C1/C(=C\c2cc(Br)cc(Br)c2O)SC(=S)N1Cc1ccccc1 | -84.8 | -34.9 | -40.0 | -17.1 | -59.3 | 12.4
COc1ccc(Nc2c[nH]c(=O)[nH]c2=O)cc1 | x | x | 3.2 | -3.5 | 8.4 | x
O=c1ccc(NS(=O)(=O)c2ccc(Cl)cc2)cn1Cc1ccc(Cl)c(Cl)c1 | 5.3 | 1.1 | 27.7* | 13.1 | 3.9 | 12.9
C/C(=N\NC(=O)c1cccc(S(=O)(=O)Nc2ccc(C)cc2C)c1)c1ccncc1 | x | x | 6.4 | 2.8 | 1.0 | x
CCOc1ccc(NS(=O)(=O)c2ccc3c(c2)N(C(C)=O)CCS3)cc1 | -5.0 | -1.1 | -0.6 | 5.3 | 3.2 | 31.8*
Cc1nc2ccc([N+](=O)[O-])cc2c(=O)n1Cc1ccc(F)cc1 | -1.9 | -1.3 | 0.6 | -2.6 | 4.5 | 7.2
COC(=O)c1c(NC(=O)/C=C/c2ccc3c(c2)OCO3)sc(C)c1C | -0.2 | -2.5 | 2.1 | -0.3 | -18.8 | 2.7
CCCCCCCCCCCCCCCC[n+]1cccc(C(=O)N(CC)CC)c1 | 2.5 | -0.6 | 2.6 | -4.7 | 1.9 | 32.1*
CC(NC(=O)COC(=O)c1ccc([N+](=O)[O-])s1)c1ccccc1 (stereo not given) | 10.8 | 7.8 | 9.2 | 6.8 | 15.6 | 24.9*
COc1ccccc1NC(=O)c1ccc(NC(=O)COC(=O)C2CC2C)cc1 (stereo not given) | -0.2 | -9.2 | 1.0 | 42.9* | 3.2 | 33.9*
CC(C)C1Nc2c(O)cc(Cl)c([N+](=O)[O-])c2C2C=CCC21 (stereo not given) | x | x | 42.4* | 19.0 | -3.1 | x
Cc1cccc(C)c1NC(=O)CN1C(=O)S/C(=C\c2cccn2-c2cccc(C(=O)O)c2)C1=O | -1.2 | -2.2 | 2.8 | 12.2 | 2.5 | 2.2
CCOC(=O)c1c(S(=O)(=O)NCC(=O)Nc2ccc(F)cc2F)c(C)n(C)c1C | -0.5 | 1.0 | 1.5 | -1.6 | 1.3 | 0.5

High-throughput results as filed in PubChem.
